Test results from the supplement of paper PMC12669032.
A number with no mark means an inactive call.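 Rule for the calls: active = AUC reduced over 20% with Padj below 0.05 in at least 2 of 3 replicates; inactive = otherwise.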

Columns and labels:
Assay in all cases: growth AUC relative to DMSO control (median of replicates) (fraction); higher = more growth (less inhibition), active = hit call of the paper
Conditions in all cases: 20 µM; 24 h
Akkermansia muciniphila = system: Akkermansia muciniphila
Procedure, shortened: (§1)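 Area under the growth curve was normalised to the plate median of solvent-only wells, or to row and column medians on the industrial chemical plate. Growth curves came from anaerobic gut bacterial monocultures in mGAM at 37 °C, seeded at OD600 0.05 with 20 µM compound (1% DMSO), and read at OD600 hourly for 24 h with the minimum OD set to 0. The value is the median of three biological replicates grown on separate days.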

Bacteroides caccae = system: Bacteroides caccae
Procedure, shortened: as §1

Bacteroides clarus = system: Bacteroides clarus
Procedure, shortened: as §1

Bacteroides dorei = system: Bacteroides dorei
Procedure, shortened: as §1

Bacteroides stercoris = system: Bacteroides stercoris
Procedure, shortened: as §1

[1] = system: Bacteroides thetaiotaomicron
Procedure, shortened: as §1

Bacteroides uniformis = system: Bacteroides uniformis
Procedure, shortened: as §1

[2] = system: Bifidobacterium longum subsp. longum
Procedure, shortened: as §1

Clostridium difficile = system: Clostridium difficile
Procedure, shortened: as §1

Collinsella aerofaciens = system: Collinsella aerofaciens
Procedure, shortened: as §1

Coprococcus comes = system: Coprococcus comes
Procedure, shortened: as §1

Escherichia coli ED1a = system: Escherichia coli ED1a
Procedure, shortened: as §1

Escherichia coli IAI1 = system: Escherichia coli IAI1
Procedure, shortened: as §1

Eubacterium rectale = system: Eubacterium rectale
Procedure, shortened: as §1

[3] = system: Fusobacterium nucleatum subsp. animalis
Procedure, shortened: as §1

Lactobacillus gasseri = system: Lactobacillus gasseri
Procedure, shortened: as §1

Lactobacillus paracasei = system: Lactobacillus paracasei
Procedure, shortened: as §1

Odoribacter splanchnicus = system: Odoribacter splanchnicus
Procedure, shortened: as §1

[4] = system: Parabacteroides distasonis
Procedure, shortened: as §1

Parabacteroides merdae = system: Parabacteroides merdae
Procedure, shortened: as §1

SMILES	growth AUC (Akkermansia muciniphila)	growth AUC (Bacteroides caccae)	growth AUC (Bacteroides clarus)	growth AUC (Bacteroides dorei)	growth AUC (Bacteroides stercoris)	growth AUC [1]	growth AUC (Bacteroides uniformis)	growth AUC [2]	growth AUC (Clostridium difficile)	growth AUC (Collinsella aerofaciens)	growth AUC (Coprococcus comes)	growth AUC (Escherichia coli ED1a)	growth AUC (Escherichia coli IAI1)	growth AUC (Eubacterium rectale)	growth AUC [3]	growth AUC (Lactobacillus gasseri)	growth AUC (Lactobacillus paracasei)	growth AUC (Odoribacter splanchnicus)	growth AUC [4]	growth AUC (Parabacteroides merdae)
CNC(=O)ON=C(CS(C)=O)C(C)(C)C (stereo not given)	1.08	1.02	0.997	1.01	0.97	1.02	1.01	0.955	1.02	1	1	1.02	0.998	1.14	1.01	1.06	0.999	1.02	1.03	1.01
CCOP(=S)(OCC)Oc1nc(Cl)n(C(C)C)n1	1.04	0.932	1.02	1.01	1.14	1.01	0.972	0.964	0.982	1.02	0.986	1	0.999	0.886	1.16	0.952	0.954	0.991	0.917	0.974
N#Cc1c(O)c(Cl)c(Cl)c(C#N)c1Cl	1.02	0.98	0.979	0.969	0.979	0.995	0.784 (active)	1.02	1.02	0.985	1.02	0.989	0.987	0.938	0.868	1.02	0.986	0.912	1.03	0.994
COP(=S)(OC)Oc1cc(Cl)c(Cl)cc1Cl	1.09	0.936	1.02	0.947	1.17	1.03	0.939	0.947	1.02	1.04	0.979	1	0.971	0.945	1.06	1	1.02	0.88	0.936	0.983
CCOP(=S)(Oc1ccc([N+](=O)[O-])cc1)c1ccccc1 (stereo not given)	1.06	0.961	1.02	0.972	1.11	1.01	0.919	1.02	1.03	0.996	0.949	1.04	1.05	1.02	1.09	1.04	1.07	1.09	0.947	0.99
O=C(O)c1cc(Oc2ccc(C(F)(F)F)cc2Cl)ccc1[N+](=O)[O-]	1.01	1.04	0.925	0.916	0.84	1.02	0.985	1.06	0.966	0.956	0.967	0.992	0.948	1.06	0.957	0.95	0.966	1.03	0.896	0.971
Fc1ccc(C2(Cn3cncn3)OC2c2ccccc2Cl)cc1 (stereo not given)	0.955	1.01	0.93	0.956	1.02	0.941	0.953	0.935	0.995	0.99	0.969	1.02	1.01	0.72 (active)	0.95	0.996	0.942	0.864	0.968	0.933
C[C@@H](Oc1ccc(Oc2cnc3cc(Cl)ccc3n2)cc1)C(=O)O	1.07	0.938	1.05	1	1.29	0.986	0.988	0.964	0.989	0.976	1.05	1.02	1	0.987	1.08	0.997	1.04	0.97	0.983	1.03
COP(=O)(OC)C(O)C(Cl)(Cl)Cl (stereo not given)	0.955	1.04	1.01	1	1.01	1.01	1.02	1.02	1	1.01	1.03	1.02	1.01	1.08	0.973	1	1.02	0.965	1.04	1
C[n+]1ccc(-c2cc[n+](C)cc2)cc1.O.[Cl-].[Cl-]	0.705	0.846	1	0.996	0.996	0.996	1.03	1.02	0.947	0.947	0.98	1.03	0.991	0.963	0.937	1.05	1.01	0.873	0.997	0.954
FC(F)C(F)(F)OCC(Cn1cncn1)c1ccc(Cl)cc1Cl (stereo not given)	0.949	0.967	0.921	0.924	0.957	0.921	0.957	0.967	0.985	0.93	0.979	0.972	0.966	0.804	1.02	0.912	0.841	0.981	0.951	0.932
CCOP(=S)(OCC)SCCS(=O)(=O)CC	1.05	1.02	1	0.977	1.03	0.99	0.986	1.01	1	0.995	1.02	1.05	0.994	1.02	1	0.903	1.01	1.06	1.04	0.991
CS(=O)(=O)c1ccc(C(=O)C2C(=O)CCCC2=O)c([N+](=O)[O-])c1	0.895	0.986	0.946	0.977	0.979	0.972	0.965	0.965	0.986	0.972	0.966	1	0.985	0.882	0.97	1.04	1.02	0.736	0.998	0.948
CCC1(C(=O)NC(C)c2ccc(Cl)cc2)C(C)C1(Cl)Cl (stereo not given)	1.18	0.963	0.985	0.884	0.958	0.909	0.881	0.969	0.969	0.942	0.97	0.964	1	1	0.886	0.871	0.955	0.851	0.641 (active)	0.91
CCOP(=S)(OCC)SCCS(=O)CC (stereo not given)	1.04	1.02	0.979	0.985	1.02	1.02	1.05	1	0.967	1	0.971	0.985	0.98	1.11	1.02	0.941	0.948	1.06	1.01	1
CCCCN(CC)c1c([N+](=O)[O-])cc(C(F)(F)F)cc1[N+](=O)[O-]	0.993	1	0.964	1.01	1	1.02	0.99	1.01	1.11	1.04	1.03	0.994	1	0.864	1.04	1	1.03	1.05	1.06	1
